The values that follow come from the supplement of paper PMC6555819.

Common to all, as to test: PBM binding z-score (relative to random genomic background probes); higher = stronger binding; sequences stand for … in GC…GCGATTGACAGCGTAGAATGAAGG
The subject of assay [1] is FXR:RXRa (NR concentration 270 nM, RXRa partner concentration 90 nM). The procedure, abridged: (§1)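 The probes on custom Agilent 4×180K protein-binding microarrays were double-stranded, with 34-nt variable regions bearing direct-repeat seeds, single-nucleotide variants, half-site ablations and random human genomic background sequences. Incubation lasted 1 h with ligand-free nuclear receptor dimers in PBS pH 7.4, 2% milk, 0.02% Triton X-100, 1 mM DTT, 0.2 mg/mL BSA and 0.4 mg/ml salmon testes DNA. Antibodies against each partner (one per run) detected bound dimers, and fluorescence scans were regression-normalized. Binding z-scores take the random background probes as reference.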

For assay [2], the system named is LXRa:RXRa (NR concentration 270 nM, RXRa partner concentration 90 nM). The procedure, abridged: as §1
For assay [3], the system named is LXRa homodimer (NR concentration 270 nM). The procedure, abridged:
as §1

Assay [4] relates to LXRb:RXRa (NR concentration 270 nM, RXRa partner concentration 90 nM). An outline of the steps: as §1
For assay [5], the system named is LXRb homodimer (NR concentration 270 nM). An outline of the steps: as §1
For assay [6], the system named is PPARa:RXRa (NR concentration 270 nM, RXRa partner concentration 90 nM). The procedure, abridged:
as §1

Assay [7] relates to PPARg:RXRa (NR concentration 180 nM, RXRa partner concentration 90 nM). The procedure, abridged: as §1
The test system of assay [8] is PPARg:RXRa 270nM:90nM, anti-RXR (NR concentration 270 nM, RXRa partner concentration 90 nM). The procedure, abridged: as §1
The test system of assay [9] is PPARg:RXRa 30nM:10nM, anti-RXR (NR concentration 30 nM, RXRa partner concentration 10 nM). The procedure, abridged:
as §1

Assay [10] deals with PPARg:RXRa 90nM:30nM, anti-RXR (NR concentration 90 nM, RXRa partner concentration 30 nM). An outline of the steps:
as §1

AGTCAAAGTTCAGGACGAGGTAACGTAGAGCACG: the PBM binding z-score in assay [1] was found to be 4.1; in assay [2], 3.8; in assay [3], 1.01; in [4] it was 2.04; in [5] it was 0.385; in assay [6] it was 3.59. Besides, the PBM binding z-score in assay [7] amounted to 4.68; in assay [8], 4.62; in assay [9], 2.13; in assay [10] it was 3.9.
As for GCTCGGAGGACAAGCTCAGAGCTTTGTCCGTAGA, the PBM binding z-score in assay [1] was -0.583; in assay [2], -0.885; in [3], -0.935; in assay [4] it was -0.784; in assay [5], -0.639; in [6], -0.425. The PBM binding z-score was -1.69 in assay [7], -1.3 in [8], -1.5 in [9] and -1.33 in [10].
Regarding CAGCCTAGGTCACGGCCAGTATAGGAGGAACGTT, the PBM binding z-score in assay [1] was 4.98; in [2], 3.61; in assay [3] it was 0.175; in [4], 2.7; in [5], -0.639; in [6], 4.72. In addition, the PBM binding z-score amounted to 4.54 in assay [7], 4.44 in assay [8], 1.29 in assay [9] and 3.12 in assay [10].
GGAACGAGGGCAAAGTTGATAGCCTCTGTCGACG: the PBM binding z-score in [1] is 1.19; in [2] it was 0.817; in [3] it was -0.461; in assay [4], 0.459; in [5], -0.828; in assay [6], 3.93. Moreover, the PBM binding z-score in [7] was 6.54; in assay [8], 7.37; in assay [9] it was 5.66; in assay [10], 7.65.
With CGTCCAAGGTCATAGGAGGACAGTGAAGACAGAT, the PBM binding z-score in [1] turned out to be 7.15; in assay [2] it was 6.2; in assay [3], 1.35; in assay [4], 4.45; in [5] it was 0.52; in assay [6], 5.39. Besides, the PBM binding z-score was found to be 4.71 in assay [7], 4.97 in [8], 1.81 in [9] and 3.56 in [10].
Take TCTGCTCGGTCAACGATGGTCAGCTAATCTGCTA: the PBM binding z-score is 0.568 in assay [1]; 0.372 in [2]; -0.251 in [3]; -0.449 in assay [4]; -0.425 in [5]; 0.275 in assay [6]. Further, the PBM binding z-score in assay [7] was -0.279; in assay [8], 0.898; in assay [9], 1.25; in assay [10] it was 1.09.
In the case of CCGACTGGGGCAAGGTTACCAAAACGCACAGCCA, the PBM binding z-score in assay [1] is 0.221; in assay [2], 0.494; in [3], -0.00504; in [4], 0.617; in assay [5], -1.39; in assay [6], 2.07. In addition, the PBM binding z-score worked out at 2.78 in [7], 3.62 in [8], 1.01 in [9] and 2.6 in [10].
As to CCTTACGGGTCAATCCAGGTTATAGCATCGGAGT, the PBM binding z-score in [1] was 5.24; in assay [2], 6.46; in [3], 0.547; in assay [4] it was 4.05; in assay [5], 0.285; in assay [6], 4.76. Moreover, the PBM binding z-score worked out at 3.53 in [7], 3.75 in [8], 1.26 in assay [9] and 2.54 in assay [10].
With GCTCGGAGGACAAGGTCAGAGGTTTGTCCGTAGA, the PBM binding z-score in assay [1] was 1.77; in [2], 1.52; in assay [3], -0.501; in assay [4] it was 1.28; in [5] it was -0.78; in assay [6] it was 2.39. Moreover, the PBM binding z-score is 1.75 in assay [7], 2.59 in assay [8], 0.214 in assay [9] and 2.08 in assay [10].
Turning to CCTGCTAGGTCAATGGTCTGCTAAAGCAGCTCGC, the PBM binding z-score was 2.61 in [1]; 2.26 in [2]; -0.00615 in assay [3]; 1.78 in assay [4]; -0.252 in [5]; 2.75 in [6]. For the same sequence, the PBM binding z-score was 2.2 in assay [7], 2.86 in [8], -0.129 in assay [9] and 1.83 in assay [10].
With CCTCGGAGGACAACAGGAGGTCTGAGCTGCCAGA, the PBM binding z-score in assay [1] is -0.506; in [2], -0.574; in [3] it was -0.845; in assay [4] it was -1.09; in assay [5] it was -1; in [6], -0.764. The PBM binding z-score was -0.138 in assay [7], -0.868 in [8], -1.36 in assay [9] and -1.17 in assay [10].
On to ACTAGCAGGCCAAGTTTGGGTCACTCTAACAAAG, for which the PBM binding z-score in assay [1] is 0.184; in assay [2] it was -0.0297; in [3], -0.399; in [4] it was 0.217; in assay [5] it was -0.928; in assay [6], 1.03. The PBM binding z-score is -0.172 in [7], 0.0985 in assay [8], -0.547 in assay [9] and -0.605 in [10].
